Test results reported in PubChem BioAssay (NCI).
The panel holds about 83,000 compounds, 20% with a hit somewhere; the sample as a whole holds those more often.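 Note: values are percent growth. 100 is the growth of untreated cells, values between 100 and 0 indicate rising inhibition; between -100 and 0 indicates cell death.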 A number with no mark means an inactive call. The source made the active and inactive calls. Rule for the calls: active = growth percent below 10; inactive = the rest.

Legend:
Assay in all cases: NCI-60 one-dose screen, 48 h (100 = growth as untreated, 0 = no growth, -100 = all killed)
Settings in all cases: 10 µM
[1] = tested on: NCI-H23 lung
[2] = tested on: NCI-H522 lung
[3] = tested on: MDA-MB-231 breast
[4] = tested on: M14 melanoma
[5] = tested on: SK-MEL-5 melanoma
[6] = tested on: UACC-62 melanoma
[7] = tested on: MOLT-4 leukemia
[8] = tested on: SR leukemia
[9] = tested on: OVCAR-8 ovarian
[10] = tested on: OVCAR-5 ovarian
[11] = tested on: OVCAR-4 ovarian
[12] = tested on: SK-OV-3 ovarian
[13] = tested on: IGROV1 ovarian
[14] = tested on: HS 578T breast
[15] = tested on: NCI/ADR-RES ovarian
[16] = tested on: T-47D breast
[17] = tested on: SW-620 colon
[18] = tested on: MCF7 breast
[19] = tested on: HCT-116 colon
[20] = tested on: KM12 colon

N#Cc1nc(-c2ccccc2)oc1N1CCC(S(=O)(=O)F)CC1
growth [1]: 99.2%
growth [2]: 93.9%
growth [3]: 98.7%
growth [4]: 106%
growth [5]: 96.3%
growth [6]: 98.1%
growth [7]: 94.3%
growth [8]: 83.4%
growth [9]: 94.3%
growth [10]: 104%
growth [11]: 101%
growth [12]: 107%
growth [13]: 103%
growth [14]: 98.5%
growth [15]: 104%
growth [16]: 106%
growth [17]: 103%
growth [18]: 98.2%
growth [19]: 101%
growth [20]: 97.1%

COC(=O)[C@H]1[C@@H](O)[C@@]2(O)c3c(OC)cc(OC)cc3O[C@@]2(c2ccc(OC)cc2)[C@@H]1c1ccccc1
growth [1]: -12% (active)
growth [2]: -28.7% (active)
growth [3]: -5.45% (active)
growth [4]: -1.79% (active)
growth [5]: -55.8% (active)
growth [6]: -14.9% (active)
growth [7]: 2.37% (active)
growth [8]: 13.2%
growth [9]: -11.6% (active)
growth [10]: -6.47% (active)
growth [11]: 2.23% (active)
growth [12]: -12.2% (active)
growth [13]: -17.3% (active)
growth [14]: -5.48% (active)
growth [15]: 0.819% (active)
growth [16]: -11.7% (active)
growth [17]: 3.66% (active)
growth [18]: -0.926% (active)
growth [19]: -6.31% (active)
growth [20]: 3.23% (active)

CC1=C[C@H]2O[C@@H]3C[C@@H](O)[C@](C)([C@@]2(C)CC1)[C@@]31CO1
growth [1]: 28.4%
growth [2]: 31%
growth [3]: 42.4%
growth [4]: 6.68% (active)
growth [5]: 12.1%
growth [6]: 44.5%
growth [7]: 9.97% (active)
growth [8]: 18.1%
growth [9]: 27.7%
growth [10]: 78.9%
growth [11]: 32%
growth [12]: 22.9%
growth [13]: 28.3%
growth [14]: 37.8%
growth [15]: 36.1%
growth [16]: 29.6%
growth [17]: 24%
growth [18]: 17.6%
growth [19]: 7.52% (active)
growth [20]: 26.1%
